# Measurements as given in PubChem BioAssay (NCI).
# The panel holds about 79,000 compounds, 15% with a hit somewhere; the sample as a whole holds those more often. Values without a mark were called inactive. Active and inactive are the calls of the source. Rule as the data show it: active = growth inhibition above about 70%; inactive = the rest.
# What was measured:
# [1] = NCI Yeast Anticancer Drug Screen. Data for the rad50 strain (AID 155);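 also: 0% = growth of vehicle-only cultures of the same strain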; details: S. cerevisiae rad50 strain growth inhibition; at 50.0 µM; hits give high values
# Summary of the method: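 Compounds were tested on a yeast strain with an engineered DNA damage repair alteration; the reported value is growth inhibition normalised to vehicle treatment.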
# [2] = NCI Yeast Anticancer Drug Screen. Data for the mec2-1 strain (AID 157); details: S. cerevisiae mec2-1 strain, at 50.0 µM, hits give high values
# Summary of the method: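 Vehicle-treated cultures served as reference for growth inhibition of compound-exposed mec2-1 yeast.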
# [3] = NCI Yeast Anticancer Drug Screen. Data for the sgs1 mgt1 strain (AID 161);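 also: 0% = growth of cultures given vehicle only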; details: S. cerevisiae sgs1 mgt1 strain, at 50.0 µM, hits give high values
# Summary of the method: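 Read-out: growth inhibition vs vehicle controls. Cells: mutant yeast strain deficient in DNA damage repair.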
# [4] = NCI Yeast Anticancer Drug Screen. Data for the cln2 rad14 strain (AID 165);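 also: 0% = growth equal to vehicle treated cultures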; details: S. cerevisiae cln2 rad14 strain, at 50.0 µM, hits give high values
# Summary of the method: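 Each compound was tested on cln2 rad14 yeast. Inhibition of growth was calculated against vehicle-exposed controls.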
# [5] = NCI Yeast Anticancer Drug Screen. Data for the bub3 strain (AID 167); details: S. cerevisiae bub3 mutant strain, at 50.0 µM, hits give high values
# Summary of the method: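 Growth of a checkpoint-deficient yeast mutant is measured after compound exposure. Values represent inhibition relative to vehicle.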
# [6] = NCI Yeast Anticancer Drug Screen. Data for the mlh1 rad18 strain (AID 175); details: S. cerevisiae mlh1 rad18 strain growth inhibition; at 50.0 µM; hits give high values
# Summary of the method: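 Vehicle-treated cultures served as the reference for growth inhibition in a yeast strain carrying DNA damage repair alterations exposed to each compound.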
SMILES,growth inhibition [1],growth inhibition [2],growth inhibition [3],growth inhibition [4],growth inhibition [5],growth inhibition [6]
O=C(NNC(=O)c1ccc2ccccc2n1)c1ccc2ccccc2n1,5.2%,2.45%,12.3%,9.8%,0.2%,16.6%
CC1(C)NC(=S)NC1=S,5.4%,-6.9%,-13.9%,-26.9%,-4.45%,-4.35%
Cc1ccc2nc(C)cn2c1,-0.05%,7.7%,-1.15%,14.3%,10.7%,2.3%
CC(=O)[C@H]1CC[C@@H]2[C@]1(C)CC=C1[C@]23C=C[C@]2(C[C@@H](O)CC[C@]12C)C(C(=O)O)C3C(=O)O (some centres not stated),2.35%,-18%,-39.7%,4.2%,-13.1%,7.25%
CC(=O)Nc1nc(C)c(CCCOc2ccc([N+](=O)[O-])cc2)c(Cl)n1,1.65%,11.4%,4%,1.4%,27.1%,12.2%
Clc1nncc2sc(-c3ccccc3)nc12,20.9%,-1.7%,28.1%,17.4%,18.3%,-18.3%
CCCCCC/C=C1\CCC(CN(C)C)C1=O (configuration not stated),79.4% (active),93.2% (active),91.1% (active),89.8% (active),90.7% (active),91.4% (active)
CCC(=O)OCC(OC(=O)CC)c1ccccc1 (configuration not stated),3.75%,-22.6%,-16.1%,2.05%,3.75%,8.2%
O=NNc1nc2ncccc2cc1-c1ccccc1Cl,-7.8%,-6.05%,-5.9%,9.75%,-22.2%,-8.2%
COC(=O)c1cc(-c2ccc(N)cc2)c2c(=O)n(-c3ccccc3)[nH]c2n1,26.1%,19%,30.9%,-0.65%,-1.4%,6.45%
O=C1CC2CC1C1CC(Br)C(Br)C21 (configuration not stated),-2.9%,-17.3%,-8.8%,-4.85%,-15.7%,-1.1%
CCCCCCCCCCc1ccc(CCCCCCCCCC)cc1,7%,7.2%,4.6%,-4.55%,2.05%,-7.9%
O=P(Nc1ccc(Cl)c(Cl)c1)(N1CCCCC1)N1CCCCC1,3.5%,-47.8%,-12.4%,-12.8%,2.45%,14.7%
O=C1CC(NC(=O)C(F)(F)F)c2c(Br)sc(N3CCNCC3)c21 (configuration not stated),6.05%,12.1%,-25.2%,-2.2%,-2.65%,-30.4%
Cc1ccc(CCCC(=O)O)c2ccc3ccccc3c12,4.15%,2.4%,8.6%,-9.4%,4.3%,3.55%
Nc1ncnc2c1[nH]c(=S)n2C1OC(CO)C(O)C1O (configuration not stated),14.4%,6.3%,3.1%,-12.1%,4%,0.15%
CCOC(=O)c1nc(N)c2c(CC#N)nn(C)c2n1,2.35%,-15.4%,8.3%,-9.75%,9.95%,-16.4%
CCc1ccc[n+](-c2ccncc2CC)c1,-7.9%,-9.55%,-9.15%,-12.9%,2.8%,-9.8%
CC(=O)CSc1cc(C)c2ccccc2n1,-6.6%,-7.35%,-11.1%,-10.8%,-13.1%,1.05%
COc1ccc(C2C3=C(COC3=O)OC(C)(C)Oc3cc4c(cc32)OCO4)cc1 (configuration not stated),-3%,0.85%,13.7%,6.5%,36.1%,-19.9%
O=C(/C=C/c1cccs1)c1ccc([N+](=O)[O-])cc1,-59%,-58.7%,-27.6%,-6.3%,-23.1%,-21.6%

SMILES,growth inhibition [1],growth inhibition [2],growth inhibition [3],growth inhibition [4],growth inhibition [5],growth inhibition [6]
NC(=O)c1ccc([N+](=O)[O-])cc1,6%,-5.15%,27.1%,-24.8%,-1.4%,15.3%
C=C(C)C(=O)OCCOCCOCCOC(=O)C(=C)C,8.4%,-19.2%,-9.75%,3%,-7.7%,4.5%
CNc1ncn(-c2c(C)cccc2C)c(=O)n1,-2.5%,-3.6%,8.85%,-15.8%,-2.65%,4.05%
CN(C)CCC(C(=O)NCc1ccccc1)C(=O)NCc1ccccc1,-6.1%,-9.95%,1.3%,-17.4%,-2.55%,-17.2%
NS(=O)(=O)c1cccc(C(F)(F)F)c1,-7.95%,-37.9%,-13.6%,-21.7%,-16.4%,-7.2%
CCCCCC(O)(CCCC)CCCC,-0.45%,-5.6%,-14.3%,-12.6%,-0.55%,-1.15%
O=[N+]([O-])c1ccc(Cc2ncnc3c2ncn3C2OC(CO)C(O)C2O)cc1 (configuration not stated),5.1%,-13.2%,-16.4%,-0.95%,2.15%,-18.9%
CN(C)S(=O)(=O)C(CO)c1ccccc1 (configuration not stated),5.75%,12.9%,6.8%,3.15%,-5.4%,10.5%
Cc1ccc2c(c1)-c1cc(C)ccc1C2,29.1%,19.9%,16.4%,15%,29.4%,-1.35%
Cc1nc(SCC(=O)Nc2ccc(Cl)cc2)c2sc(=S)n(-c3ccccc3)c2n1,-14.2%,4.6%,-1.25%,2.35%,-4.4%,5.4%
Cn1cnc([N+](=O)[O-])c1SC1=NCCS1,7.8%,-1.4%,10.2%,25.3%,22.9%,-7.5%
C=CCNC(=S)N/C=C(/C#N)C(=O)OC,1.85%,-9.75%,-16.5%,21.6%,-8%,15.7%
Cc1nn(C(=O)Cc2ccccc2)c2c1C(c1ccc(O)cc1O)SC(N)=N2 (configuration not stated),-38.9%,-23.1%,-35.5%,0.8%,-15.6%,-36.5%
O=C(Cc1ccc([N+](=O)[O-])cc1)ON1C(=O)CCC1=O,-11.8%,2.65%,-4.65%,-18.9%,-20.1%,6%
COc1cc2c(c(OC)c1OC)-c1ccc(SCC3CCC4CC3C4(C)C)c(=O)cc1C(NC(C)=O)CC2 (configuration not stated),97.5% (active),97.3% (active),98% (active),96.2% (active),95.9% (active),96.9% (active)
CC(C)CC(=O)Cc1nc2n(c1O)C(=N)N=N2,-35.5%,-15.9%,-14.2%,-40.7%,-11.8%,-20.1%
CCOc1ccc(C2OCC(C)O2)cc1OC (configuration not stated),13.2%,13.6%,2.3%,10.3%,-0.5%,11.7%
NCC(O)CN,-13.8%,-0.75%,-2.75%,-8.2%,-0.55%,1.45%
CC(NC(=O)C(OC(=O)C(C)NC(=O)OC(C)(C)C)C(C)C)C(=O)OC(C(=O)O)C(C)C (configuration not stated),-24.2%,10.3%,-5.75%,-1.1%,2.1%,-7.15%
CCCCCCC#CC(=O)O,7.8%,-3.6%,0.5%,16.1%,-4.3%,30.4%
O=[N+]([O-])c1ccc(N=NNc2ccc(N=Nc3ccccc3)cc2)cc1,12.1%,-18.8%,-1%,6.7%,0.1%,4.6%
